Measurements reported in PubChem BioAssay (NCI).
About 83,000 compounds went through this panel and 20% of them were active in at least one assay; those are over-represented in the sample as a whole.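 Single-concentration screen, 48 h exposure, 96-well plates. Endpoint: percent growth. Below 10 = active.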 A number with no mark means an inactive call. Calls of active or inactive are those of the source.

How the values were obtained:
Experiment in all cases: NCI-60 one-dose screen, 48 h (100 = growth as untreated, 0 = no growth, -100 = all killed)
Conditions in all cases: 10 µM unless noted
SK-MEL-2 melanoma = test system: SK-MEL-2 melanoma
EKVX NSCLC = test system: EKVX NSCLC
SN12C renal = test system: SN12C renal
UO-31 renal = test system: UO-31 renal
TK-10 renal = test system: TK-10 renal
ACHN renal = test system: ACHN renal
CAKI-1 renal = test system: CAKI-1 renal
CCRF-CEM leukemia = test system: CCRF-CEM leukemia
MOLT-4 leukemia = test system: MOLT-4 leukemia
A498 renal = test system: A498 renal

SMILES | growth (SK-MEL-2 melanoma) | growth (EKVX NSCLC) | growth (SN12C renal) | growth (UO-31 renal) | growth (TK-10 renal) | growth (ACHN renal) | growth (CAKI-1 renal) | growth (CCRF-CEM leukemia) | growth (MOLT-4 leukemia) | growth (A498 renal)
Cc1oc(-c2ccccc2)nc1CN[C@@H]1C[C@@H]2C[C@H]([C@H]1C)C2(C)C | 85.7% | 42.4% | 10.1% | 23.9% | 80.8% | 25.8% | 44.5% | 23.7% | 0.127% (active) | 
O=C1CCC(N2C(=O)c3cccc(NCCCCCC(=O)N4CCN(c5ccc6nc7c(nc6c5C(F)(F)F)C(=O)c5ncccc5C7=O)CC4)c3C2=O)C(=O)N1 (stereo not drawn) | -74.6% (active) | -59.6% (active) | -79.6% (active) | -94.5% (active) | -9.44% (active) | -70.8% (active) | -78.8% (active) | -23.1% (active) | -25.6% (active) | -80.7% (active)
Cn1cc(Nc2ncnc(-c3ccc(N4CCCC4)c(C#N)c3)n2)cn1 | 88.4% | 95.3% | 70.7% | 41.9% | 66.2% | 52.3% | 22.4% | 72.2% | 65.5% | 42.6%
O=C(CSc1nnc(-c2ccc(-c3nc4ccc(Cl)cc4[nH]3)cc2)o1)Nc1ccc(Cl)cc1 | 14.7% | 48.4% | -11.6% (active) | 30.9% | 73.7% | -69.3% (active) | -40.3% (active) | 4.89% (active) | 5.53% (active) | 127%
Cc1cc(N=C(N)c2ccccc2)ccc1OCCCCCCCCn1ccnc1 | -28.2% (active) | 20.7% | 12.7% | -30.2% (active) | 32.9% | 9.56% (active) | 20.2% | 12.3% | 14.1% | 64.6%
O=C(NNC(=S)NCCc1ccccc1)c1ccc(OCc2nc3ccc(Cl)cc3[nH]2)cc1 | 71.6% | 66.1% | 73.1% | 54.1% | 83.8% | 81.1% | 79.9% | 58.9% | 39.7% | 166%
Cc1cc(C)c2[nH]c(=O)c(C(c3nnnn3Cc3ccc4c(c3)OCO4)N3CCN(C)CC3)cc2c1 (stereo not drawn) | 105% | 106% | 108% | 103% | 115% | 106% | 97.7% | 119% | 82.3% | 102%
COc1cc(-c2ccc3ncnc(N4CCc5ccc(Cl)cc54)c3c2)cnc1Cl | 54.2% | 2.35% (active) | 26.9% | 5.14% (active) | 29.5% | 14.1% | 12.9% | 12.2% | 6.74% (active) | -4.48% (active)
COc1ccc(OC)c(Cn2cc(C#N)c(N)c2C(=O)c2ccc(Br)cc2)c1 | 4.44% (active) | 58.2% | 64.4% | 34.6% | 62.4% | 84.9% | 45.2% | 44.3% | 20.4% | 86.7%
Cc1ccc(C(=O)Nc2cc(-n3ccnc3)cc(C(F)(F)F)c2)cc1-n1cc(-c2cnc3cccnn23)nn1 | 61.1% | 117% | 105% | 61.4% | 135% | 97.8% | 113% | 96% | 105% | 180%
COc1ccc(C(=O)c2cc(C(C)=O)c3c(C)cc(C)cn23)cc1 | 70.9% | 49.4% | 55% | 67.5% | 57.4% | 56.6% | 38.6% | 104% | 82.3% | 86.1%
O=C1Nc2cc(-c3ccc(NS(=O)(=O)c4ccc(F)c(Cl)c4)cc3)ccc2/C1=C/c1ccc[nH]1 | 55.8% | 1.79% (active) | 55.3% | 35.6% | 54.5% | 6.04% (active) | 33% | 39.7% | 11.7% | 52.1%
Nc1nn2c(-c3cc4cc(Br)ccc4oc3=O)ccnc2c1N=Nc1ccccc1 | 16.1% | 36.4% | -24.4% (active) | 30.2% | 39.9% | 0.225% (active) | 15.1% | 94.5% | 87.1% | 
OC1CCC(Cn2c(C(F)(F)F)cc3c(Cl)ncnc32)CC1 (stereo not drawn) | -89.4% (active) | 65.7% | 18.5% | -80.2% (active) | 105% | -86.5% (active) | 53.1% | -7.23% (active) | -43.5% (active) | 119%
CS(=O)(=O)Nc1cncc(-c2ccc3ncnc(NCc4ccccc4)c3c2)c1 | -8.92% (active) | 55.2% | 34.8% | 52.7% | 63% | 77.5% | 60.7% | 17% | -26% (active) | 63.8%
Cc1ccc(S(=O)(=O)N(CCn2ccnc2[N+](=O)[O-])CCn2ccnc2[N+](=O)[O-])cc1 | 105% | 95.5% | 105% | 76.4% | 98.4% | 101% | 89.2% | 100% | 99.8% | 112%
O=CNc1cccc(-n2cnc3cc(-c4ccc(O)cc4)ccc32)c1 | 79.2% | 71.5% | 22.9% | 10.3% | 79.3% | 16.9% | 42.2% | 23% | 27.7% | 147%
Clc1ccc2c(NCCNC34CC5CC(CC(C5)C3)C4)ccnc2c1 | -88% (active) | -67.5% (active) | -74.5% (active) | -98.6% (active) | -94.7% (active) | -95.8% (active) | -80.8% (active) | 4.53% (active) | -23.1% (active) | -94.2% (active)
N#CC1=C(c2ccco2)Nc2c(c(-c3ccccc3)nn2-c2ccccc2)C12C(=O)Nc1ccc(Br)cc12 (stereo not drawn) | 87% | 56.2% | 5.11% (active) | 59.8% | 65.9% | 49.3% | 55.9% | 35.5% | 36.2% | 124%
COc1cc2cc(C(=O)N3C[C@@H](CCl)c4c3cc(OC(=O)N(CCC(=O)N3CCN(C)CC3)[C@H]3CCSSC3)c3ccccc43)[nH]c2c(OC)c1OC | -85% (active) | -67.7% (active) | -10.3% (active) | -26.9% (active) | 8.66% (active) | -6.81% (active) | 13.7% | 32% | -9.57% (active) | -19.6% (active)
COC(=O)c1cc(C(=O)C(C)(C)C)n2c3ccccc3c3ccccc3c12 | 93.3% | 101% | 95.5% | 84.7% | 121% | 89.7% | 60.7% | 75.8% | 67.1% | 
COc1ccc(NC(=O)CSc2nnc(-c3ccc(-c4nc5ccccc5[nH]4)cc3)o2)cc1 | 61.8% | 53.2% | 31% | 97.7% | 96.8% | 35.4% | 41.5% | 50.7% | 35.9% | 147%
COc1ccc(/C=C/C(=O)c2ccc(OC)c(S(N)(=O)=O)c2)c(C(F)(F)F)c1 | 60.8% | 14.5% | 8.16% (active) | 25.6% | 77.9% | 9.82% (active) | 24.7% | 2.27% (active) | -0.0099% (active) | 
COc1cccc2nc(Nc3cccc(NC(=O)c4ccc(CN5CCN(C)CC5)c(C(F)(F)F)c4)c3)ccc12 | -87.8% (active) | -96.2% (active) | -90.5% (active) | -88.6% (active) | -93.1% (active) | -100% (active) | -100% (active) | -44.4% (active) | -38.5% (active) | 
CN(C)CCOc1ccc(C(=O)C2[C@H](c3ccc(Cl)cc3)[C@@H](c3ccccc3)NC23C(=O)Nc2ccc(Cl)cc23)cc1 (stereo partly drawn) | -92.5% (active) | -93.9% (active) | -94.5% (active) | -99.7% (active) | -96.7% (active) | -100% (active) | -98.6% (active) | -65.4% (active) | -77.4% (active) | 
CCCCCCCCc1cccc(CC(=O)Nc2ccc(C)cc2C(=O)O)c1 | 86.3% [25 µM] | 66.5% [25 µM] | 51% [25 µM] | 53.8% [25 µM] | 63.1% [25 µM] | 46.7% [25 µM] | 36.1% [25 µM] | 26.7% [25 µM] | 17.9% [25 µM] | 
